# TDP1 block: TDP1 (human) enzyme inhibition; Q9NUW8; AID 485290; recombinant TDP1, AlphaScreen DNA substrate cleavage; Potency, µM (top dose mostly 130 µM), for the others: top-dose activity change, negative = inhibition, actives largely listed as inhibitors; actives 0.28% (n = 350,000); also: potency is read from the fitted curve at half-maximal effect; % is scaled to controls: 0 for no effect and ±100 for the full control effect; nearly all actives have a fitted effect of over 40% in size
# Target sequence (Q9NUW8 whole entry, looked up): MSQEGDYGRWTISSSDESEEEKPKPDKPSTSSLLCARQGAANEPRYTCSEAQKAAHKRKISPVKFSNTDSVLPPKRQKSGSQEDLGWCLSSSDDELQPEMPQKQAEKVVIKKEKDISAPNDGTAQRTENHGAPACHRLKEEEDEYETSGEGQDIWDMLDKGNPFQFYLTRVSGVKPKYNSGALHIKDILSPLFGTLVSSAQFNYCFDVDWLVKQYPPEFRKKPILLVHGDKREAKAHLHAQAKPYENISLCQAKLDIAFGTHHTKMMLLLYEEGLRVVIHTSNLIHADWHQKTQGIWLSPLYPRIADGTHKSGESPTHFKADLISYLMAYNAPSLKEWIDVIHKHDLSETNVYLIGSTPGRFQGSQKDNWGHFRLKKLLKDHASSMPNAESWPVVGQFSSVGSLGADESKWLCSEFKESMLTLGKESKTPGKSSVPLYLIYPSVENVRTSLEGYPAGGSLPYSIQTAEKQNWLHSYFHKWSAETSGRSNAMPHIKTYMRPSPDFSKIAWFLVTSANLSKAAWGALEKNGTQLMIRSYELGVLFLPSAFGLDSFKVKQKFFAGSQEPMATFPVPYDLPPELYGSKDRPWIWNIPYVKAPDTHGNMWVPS
#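 Here, a 5' biotin and 3' phosphotyrosine-FITC DNA oligonucleotide reports Tdp1 activity: intact substrate bridges AlphaScreen beads, while cleavage leaves a 3' phosphate and drops signal. All incubations at room temperature.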
# HepG2 tox: kills HepG2 cells in TGF-b inhibitor counter-screen. AID 588856. actives 0.76% (n = 410,000). Potency, µM (series often up to 46.1 µM), inactives show at the top dose activity change, negative = cytotoxicity, usual class: cytotoxic. HepG2 CAGA-GFP viability, ATP luminescence, 18 h; also: potency is read from the fitted curve at half-maximal effect
#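 CellTiter-Glo luminescence gave cytotoxicity after 18 hours at 37 degrees C. The cells were HepG2 CAGA-GFP in 1% FBS DMEM, stimulated with 500 pg/mL TGF-beta after compound addition. %Activity was normalised to no-cell wells (complete cell-killing) and DMSO (no toxicity), and curves were fitted and classified.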
# IL1B secr inh: inhibitors of inflammasome signaling (IL-1 beta secretion); THP-1 LPS/ATP IL-1B secretion, AlphaLISA, 16 h; hits give low values; activity change, % at 57.5 µM; actives 4.7% (n = 360,000); AID 743279; in the data active = activity change below about -50%; inconclusive = mostly about -30% to -49%; also: % is scaled to controls: 0 for no effect and ±100 for the full control effect
#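 Secreted IL-1B measured by AlphaLISA bead assay after 16 h compound exposure of THP-1 cells; compounds (final up to 57.5 uM) added 1 h before LPS (250 ng/mL) and ATP (1.25 mM) stimulation; lower signal means less secretion.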
# TDP1 cell noCPT: qHTS for Inhibitors of human tyrosyl-DNA phosphodiesterase 1 (TDP1): qHTS in cells in absence of CPT | AID 686978, 2013 | Potency, µM (series often up to 46.2 µM), for inactives: at the highest dose activity change, negative = growth inhibition, most hits filed as inhibitors | actives 15% (n = 420,000) | DT40 Tdp1-/- hTDP1 cells, no CPT, ATP luminescence, 48 h; also: potency is read from the fitted curve at half-maximal effect; % is scaled to controls: 0 for no effect and ±100 for the full control effect; nearly all actives have a fitted effect of over 55% in size
#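 Camptothecin absent (DMSO only). Human TDP1-complemented DT40 knockout cells, 400 cells/well, 37 °C for minimum 48 hr; ATP measured via CellTiter-Glo, 30 min dark incubation, luminescence.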
# TDP1 cell CPT: DT40-hTDP1 cell growth loss with CPT; chicken DT40 Tdp1-/-;hTDP1 cells + 20 nM CPT, ATP luminescence, 48 h; Potency, µM (doses to about 46.2 µM), inactives show top-dose activity change, negative = growth inhibition, most hits filed as inhibitors; actives 12% (n = 420,000); also: potency is read from the fitted curve at half-maximal effect; % is scaled to controls: 0 for no effect and ±100 for the full control effect; nearly all actives have a fitted effect of over 55% in size
#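 Chicken DT40 Tdp1-/- cells complemented with human TDP1, 400 cells/well, exposed to compounds plus 20 nM camptothecin for at least 48 h at 37 C; viability read as ATP content by CellTiter-Glo luminescence.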
# TGFb SMAD3 inh: TGF-b pathway inhibition; HepG2 CAGA-GFP TGF-b/SMAD3 reporter, GFP fluorescence, 18 h; TGF-beta stimulated, 500 pg/mL final; Potency, µM (series often up to 46.1 µM), for inactives: at the top dose activity, negative = inhibition, actives largely listed as inhibitors; actives 1.2% (n = 410,000); AID 588855; also: potency is read from the fitted curve at half-maximal effect; % is scaled to controls: 0 for no effect and ±100 for the full control effect; nearly all actives have a fitted effect of over 65% in size
#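 HEPG2 CAGA-GFP, 1000 cells/well; 2 h settle, 37 C; cpd via pin tool; TGF-b 500 pg/mL final; 18 h, 37 C; GFP imaging ex488/em500-530; %Activity normalised to -TGF-b and +DMSO controls; CRC fit, curve class.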
# * marks the source's active call; other numbers are inactive results; ? = inconclusive; / = no result shown; [ ] = remark or other dose. Shown are actives, neighbours in structure and some others; about 18% of the full set was active somewhere. Unless noted, calls follow the shape of the dose curve; as a rule, active = well fitted curve in the direction sought with a large enough effect; inconclusive = small, poorly fitted or top-dose-only effect, or another doubt; inactive = no such curve, though single readings can be large; an effect the other way counts as inactive or inconclusive.
SMILES,TDP1 block,HepG2 tox,IL1B secr inh,TDP1 cell noCPT,TDP1 cell CPT,TGFb SMAD3 inh
Cc1ccc2c(c1)C(=O)C(=O)N2Cc1ccc(Cl)cc1,4%,-13%,59,0.92µM*,0.73µM*,?
CS(=O)(=O)N1CCC(C(=O)Nc2ccc(F)c(Cl)c2)CC1,/,17%,-15,?,12%,1%
Cc1c(-c2nnc(SCC(=O)Nc3ccc(Cl)cc3)o2)nnn1-c1ccc(F)cc1,-1%,-4%,/,-30%,?,-7%
Nc1nc(=S)[nH]c(N)c1N,/,18%,/,-21%,3%,0%
COC(=O)[C@]12CCCCC=C1N(CCC1=CCCCC1)C(=O)[C@H](CC(=O)NCc1cccs1)C2,/,/,-11,16µM*,?,/
COc1ccccc1CN1CC2(CCN(C(=O)c3cnccn3)CC2)C1,/,/,/,0%,-4%,/
Cc1ccc(CNC(=O)NCc2ccccc2)cc1,5%,-3%,43,0%,-13%,-13%
CCc1c(C)nc(SCc2nc(-c3ccccc3)no2)[nH]c1=O,3%,-4%,/,?,-28%,-14%
Cc1ccc(Cc2c(-c3ccc(C#N)cc3)nc3c4ccccc4ccn23)cc1,/,-3%,3,?,?,?
O=C(NCc1ccco1)c1ccc2c(c1)N(Cc1ccc(Cl)cc1)C(=O)c1ccccc1S2=O (configuration not stated),6%,1%,/,18µM*,?,?
C=Cc1ccc(Cn2nc(-c3ccccc3)ccc2=O)cc1,/,1%,29,-12%,?,-20%
CN(C(=O)c1ccoc1)c1ccc2ccccc2c1,4%,-12%,12,?,13µM*,-7%
COc1ccc(OC)c(CNC(=O)C2CCCN(c3ncnc4onc(-c5ccc(F)cc5)c34)C2)c1 (configuration not stated),4%,-4%,/,-8%,4%,-14%
CCOC(=O)c1cc(C)sc1NC(=O)CSc1nnnn1C,3%,-34%,12,-5%,-3%,-26%
Cc1cccc(N=Nc2ccc(O)c3ncccc23)c1,5%,-10%,3,6.5µM*,7.3µM*,?
CCC1CCCCN1C(=S)NC(=O)c1cccc([N+](=O)[O-])c1 (configuration not stated),5%,0%,38,?,?,-20%
CN(C)N1C(N)=C(C#N)C(c2ccc3c(c2)OCO3)C2=C1CC(C)(C)CC2=O (configuration not stated),/,6%,6,8%,0%,4%
O=C(NCC(=O)N(Cc1cccs1)C(C(=O)NC1CCCCC1)c1ccco1)c1ccco1 (configuration not stated),-1%,-10%,-5,-25%,-19%,19%
CCN(CC(=O)Nc1c(F)cccc1F)C(=O)c1csc2c1CCCC2,4%,-2%,5,-20%,-10%,-6%
c1ccc(CNc2nc(NCc3ccccc3)c3ccccc3n2)cc1,9%,-112%,-100*,5.2µM*,5.8µM*,?
